Here are results for 21 compounds from the supplement of paper PMC6805474.

The structures appear in SMILES notation.

For assay [1], the system named is Schistosoma mansoni schistosomula (LE). Nature of the assay: XTT viability relative to DMSO control; higher = more viable (less active). The conditions noted are these: 72 h; 10 µM. The protocol:
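XTT/PMS was then added for a further 24 h (72 h total) and A450 was read. % viability = (sample - heat-killed control)/(DMSO control - heat-killed control) x 100, from duplicate wells in two independent experiments.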
(In general: Tetrazolium dyes change colour on reduction, which living cells bring about.)

Assay [2] concerns Schistosoma mansoni schistosomula (NMRI). Nature of the assay: phenotypic severity score (0-4); higher = more antischistosomal effect, active = 2 or more. The conditions noted are these: 10 µM.
Assay [3] relates to Schistosoma mansoni schistosomula (Liberian). As to the kind of experiment: drug effect (1 - score/DMSO control score) (fraction); higher = more antischistosomal effect, active = 0.5 or more; extreme values may be limits of the assay. The conditions noted are these: 10 µM. The gist of the method: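 A plate was valid only if its 0.1% DMSO wells averaged a score of at least 2. Those wells ran beside duplicate wells in which 50 Liberian-strain Schistosoma mansoni schistosomula each, transformed mechanically from cercariae and pre-incubated at least 12 h, met 10 µM compound in Medium 199 with 5% FCS at 37 °C, 5% CO2. Scoring was visual at 10× at 24, 48 and 72 h, from 3 (normal) to 0 (dead) in quarter-point steps. Drug effect was derived from the mean test-well score against the mean DMSO-well score, with negatives set to zero.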
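Throughout, for phenotypic severity score (0-4): visual microscopic scoring of shape, motility and density changes versus 0.5% DMSO solvent controls, one point per descriptor, degeneracy or death scored 4, mean of duplicate wells.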

For `COC(=O)c1ccc(F)cc1NS(=O)(=O)c1cccc(-c2cnn(Cc3ccccc3)c2)c1`, in assay [1], the XTT viability amounted to 89.1%. Further, the phenotypic severity score in assay [2] (24 h), in assay [2] (48 h) and in assay [2] (72 h) was 1 (inactive) in each case. Moreover, the drug effect in assay [3] (24 h) was 0.409 (inactive); in assay [3] (48 h), 0.45 (inactive); in assay [3] (72 h), 0.455 (inactive).
As for `CC(=O)Nc1ccc(-c2noc(CC3CCCN(Cc4cccc(F)c4C)C3)n2)cc1` (configuration not stated), the XTT viability in assay [1] stood at 117%. Also, the phenotypic severity score in assay [2] (24 h), in assay [2] (48 h) and in assay [2] (72 h) was 0 (inactive) in each case. Also, the drug effect was 0.1 (inactive) in assay [3] (24 h), 0.0556 (inactive) in assay [3] (48 h) and 0.188 (inactive) in assay [3] (72 h).
As for `CN(C)CCNC(=O)N1CCCN(c2ncnc3cc(-c4ccccc4)sc23)CC1`, the XTT viability in assay [1] turned out to be 106%. The phenotypic severity score in assay [2] (24 h), in assay [2] (48 h) and in assay [2] (72 h) was 0 (inactive) throughout. Moreover, the drug effect in assay [3] (24 h) is < 0 (inactive); in assay [3] (48 h) it was 0.2 (inactive); in assay [3] (72 h), 0.556 (active).
Take `CC(C)(C)n1nc(-c2ccccc2)c2c(N)ncnc21`: the XTT viability in assay [1] was determined as 106%. Besides, the phenotypic severity score is 1 (inactive) in assay [2] (24 h), 0 (inactive) in assay [2] (48 h) and 0 (inactive) in assay [2] (72 h). Besides, the drug effect in assay [3] (24 h) was 0.182 (inactive); in assay [3] (48 h), 0.2 (inactive); in assay [3] (72 h), 0.127 (inactive).
Regarding `C[C@@H]1[C@H](O)[C@@H](C)/C=C/C=C/C=C/C=C/C=C/C=C/C=C/[C@H](O[C@@H]2O[C@H](C)[C@@H](O)[C@H](N)[C@@H]2O)C[C@@H]2O[C@](O)(C[C@@H](O)C[C@@H](O)[C@H](O)CC[C@@H](O)C[C@@H](O)CC(=O)O[C@H]1C)C[C@H](O)[C@H]2C(=O)O`, the XTT viability in assay [1] was 95%. The phenotypic severity score in assay [2] (24 h), in assay [2] (48 h) and in assay [2] (72 h) was 0 (inactive) throughout. The drug effect in assay [3] (24 h) is 0.136 (inactive); in assay [3] (48 h), 0.15 (inactive); in assay [3] (72 h), 0.105 (inactive).
For `COc1ccc(-c2cc(NC(=O)c3ccc(F)cc3Cl)ccc2OC)cc1`, the XTT viability in assay [1] worked out at 89.7%. Besides, the figures for the phenotypic severity score in assay [2] (24 h), in assay [2] (48 h) and in assay [2] (72 h) were 0 (inactive), 1 (inactive) and 0 (inactive), respectively. Further, the drug effect in assay [3] (24 h) is 0.0909 (inactive); in assay [3] (48 h) it was 0.25 (inactive); in assay [3] (72 h), 0.236 (inactive).
In the case of `Clc1ccc(Cl)c(CO[C@H]2CCCC[C@@H]2n2ccnc2)c1`, the XTT viability in assay [1] was 109%. Also, the phenotypic severity score in assay [2] (24 h), in assay [2] (48 h) and in assay [2] (72 h) was 0 (inactive) in each case. In addition, the drug effect is 0.2 (inactive) in assay [3] (24 h), 0.167 (inactive) in assay [3] (48 h) and 0.25 (inactive) in assay [3] (72 h).
Turning to `COc1cc(OC)cc(C(=O)NCC2Cc3cc(Cl)cc(-c4ccncc4)c3O2)c1` (configuration not stated), in assay [1], the XTT viability came to 153%. In addition, the phenotypic severity score in assay [2] (24 h), in assay [2] (48 h) and in assay [2] (72 h) was 0 (inactive) in each case. Moreover, the drug effect was 0.1 (inactive) in assay [3] (24 h), 0.189 (inactive) in assay [3] (48 h) and 0.152 (inactive) in assay [3] (72 h).
As for `CC(=O)N(CCN(C(=O)c1ccc(F)cc1)c1ccccc1)c1ccccc1`, in assay [1], the XTT viability turned out to be 117%. In addition, the phenotypic severity score was 1 (inactive) in assay [2] (24 h), 0 (inactive) in assay [2] (48 h) and 0 (inactive) in assay [2] (72 h). Besides, the drug effect in assay [3] (24 h) is 0.1 (inactive); in assay [3] (48 h), 0.027 (inactive); in assay [3] (72 h), 0.0909 (inactive).
`Cc1nn(C)cc1C(C)Nc1nncc(-c2ccc(C(F)(F)F)cc2)n1` (configuration not stated): in assay [1], the XTT viability is 77.5%. Moreover, the phenotypic severity score in assay [2] (24 h), in assay [2] (48 h) and in assay [2] (72 h) was 0 (inactive) each time. Also, the drug effect in assay [3] (24 h) is 0.136 (inactive); in assay [3] (48 h), 0.1 (inactive); in assay [3] (72 h), 0.105 (inactive).
Take `CN1CCN(S(=O)(=O)c2ccc(-c3ccc4c(Nc5ncc(Cl)cn5)ccnc4c3)cc2)CC1`: in assay [1], the XTT viability stood at 32.4%. In addition, the phenotypic severity score in assay [2] (24 h) is 2 (active); in assay [2] (48 h), 4 (active); in assay [2] (72 h), 4 (active). The drug effect in assay [3] (24 h) was 0.6 (active); in assay [3] (48 h), 0.611 (active); in assay [3] (72 h) it was 0.625 (active).
As for `Cc1ccc(NC(=O)CC2COc3ccccc3O2)cc1Cl` (configuration not stated), in assay [1], the XTT viability came to 125%. Further, the phenotypic severity score in assay [2] (24 h), in assay [2] (48 h) and in assay [2] (72 h) was 0 (inactive) in each case. In addition, the drug effect is 0.136 (inactive) in assay [3] (24 h), 0.3 (inactive) in assay [3] (48 h) and 0.4 (inactive) in assay [3] (72 h).
Consider `C[C@H](C(N)=O)N1CCCC[C@@H]1c1ccc(OCc2cccc(F)c2)cc1`, for which, in assay [1], the XTT viability came out at 88.1%. The phenotypic severity score in assay [2] (24 h), in assay [2] (48 h) and in assay [2] (72 h) was 0 (inactive) throughout. Also, the drug effect in assay [3] (24 h) was 0.2 (inactive); in assay [3] (48 h), 0.444 (inactive); in assay [3] (72 h) it was 0.5 (active).
`CNC(=O)c1nn(C)c2c1C(C)(C)Cc1cnc(Nc3ccc(N4CCN(C)CC4)cc3)nc1-2`: the XTT viability in assay [1] came out at 157%. The phenotypic severity score was 3 (active) in assay [2] (24 h), 4 (active) in assay [2] (48 h) and 4 (active) in assay [2] (72 h). Besides, the figures for the drug effect in assay [3] (24 h), in assay [3] (48 h) and in assay [3] (72 h) were 0.364 (inactive), 0.8 (active) and 0.891 (active), respectively.
With `O=C(NC1CC1)c1ccc(N2CCC(Cc3ccccc3)CC2)nc1`, the XTT viability in assay [1] turned out to be 91.1%. The phenotypic severity score in assay [2] (24 h), in assay [2] (48 h) and in assay [2] (72 h) was 0 (inactive) each time. The drug effect is 0.1 (inactive) in assay [3] (24 h), 0.0811 (inactive) in assay [3] (48 h) and 0.167 (inactive) in assay [3] (72 h).
For the compound `CCN(CC)CCCCCCNc1cc(OC)cc2c(C)ccnc12`, the XTT viability in assay [1] was 59.3%. The phenotypic severity score in assay [2] (24 h), in assay [2] (48 h) and in assay [2] (72 h) was 0 (inactive) throughout. Moreover, the results for the drug effect in assay [3] (24 h), in assay [3] (48 h) and in assay [3] (72 h) were 0.1 (inactive), 0.135 (inactive) and 0.167 (inactive), respectively.
As for `C[C@H]1COc2c(N3CCN(C)CC3)c(F)cc3c(=O)c(C(=O)O)cn1c23`, in assay [1], the XTT viability was determined as 67.9%. The phenotypic severity score in assay [2] (24 h), in assay [2] (48 h) and in assay [2] (72 h) was 0 (inactive) each time. Moreover, the drug effect in assay [3] (24 h) was 0.0455 (inactive); in assay [3] (48 h) it was 0.05 (inactive); in assay [3] (72 h), 0.0526 (inactive).
For `NS(=O)(=O)c1cccc(-c2ccc3ncc(N4CCOCC4)nc3c2)c1`, the XTT viability in assay [1] is 116%. Further, the phenotypic severity score in assay [2] (24 h), in assay [2] (48 h) and in assay [2] (72 h) was 0 (inactive) in each case. In addition, the drug effect is 0.15 (inactive) in assay [3] (24 h), 0.189 (inactive) in assay [3] (48 h) and 0.455 (inactive) in assay [3] (72 h).
Take `CCCCc1ccc(C(=O)Nc2nccc3ccccc23)nc1`: the XTT viability in assay [1] came to 94.2%. In addition, the phenotypic severity score in assay [2] (24 h) is 1 (inactive); in assay [2] (48 h), 0 (inactive); in assay [2] (72 h), 1 (inactive). Moreover, the drug effect is 0.1 (inactive) in assay [3] (24 h), 0.167 (inactive) in assay [3] (48 h) and 0.188 (inactive) in assay [3] (72 h).
In the case of `CN1CCCN(C(c2ccccc2)c2ccc(Cl)cc2)CC1` (configuration not stated), the XTT viability in assay [1] is 67.9%. The phenotypic severity score in assay [2] (24 h), in assay [2] (48 h) and in assay [2] (72 h) was 0 (inactive) in each case. The drug effect in assay [3] (24 h) was 0.455 (inactive); in assay [3] (48 h), 0.05 (inactive); in assay [3] (72 h) it was 0.263 (inactive).
Take `COc1cccc(-c2cc3c(Nc4cccnc4)nccc3[nH]2)c1`: the XTT viability in assay [1] was 104%. For the same compound, the phenotypic severity score in assay [2] (24 h), in assay [2] (48 h) and in assay [2] (72 h) was 0 (inactive) in each case. Besides, the drug effect in assay [3] (24 h) was 0.1 (inactive); in assay [3] (48 h), 0.135 (inactive); in assay [3] (72 h) it was 0.152 (inactive).
